Source: PubChem BioAssay
An excerpt weighted towards active compounds, which were near 8.8% of everything screened.
KB-V1 MDR tox – KB-V1 MDR subline cytotoxicity. Potency, µM (highest dose often 46.1 µM), usual class: cytotoxic. KB-V1 MDR cells viability, CellTiter-Glo, 72 h. AID 1347076. 400,000 tested, 3.4% active; note: potency is the fitted concentration of half-maximal effect; nearly all actives have a fitted effect of over 60% in size
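Cytotoxicity via CellTiter-Glo luminescence after 72 h compound exposure at 37 degrees C. Cells: drug-selected KB-V1 line, DMEM phenol-red free plus 10% FBS. Compounds tested at multiple concentrations; normalized data fitted to concentration-effect curves.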
KB-3-1 tox – kills parental KB-3-1 adenocarcinoma cells; KB-3-1 viability, CellTiter-Glo ATP luminescence, 72 h; Potency, µM (highest dose often 46.1 µM), actives largely listed as cytotoxic; 400,000 tested, 1.4% active; AID 1347075; note: potency is the fitted concentration of half-maximal effect; nearly all actives have a fitted effect of over 60% in size
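Multi-concentration cytotoxicity screen in KB-3-1 cells grown in DMEM lacking phenol red with 10% FBS. After 72 h at 37 °C with compound, ATP-dependent luminescence was recorded.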
IL-1B inflam inh – blocks inflammasome-driven IL-1 beta release; 360,000 tested, 4.7% active; activity change, % at 57.5 µM; THP-1 LPS/ATP IL-1B secretion, AlphaLISA, 16 h; hits give low values; AID 743279; in the data active = activity change below about -50%; inconclusive = mostly about -30% to -49%
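THP-1 cells pretreated 1 hr with compounds (up to 57.5 uM final), then stimulated with LPS (250 ng/mL final) plus ATP (1.25 mM final); secreted IL-1B measured by AlphaLISA after 16 hr, decreased signal indicating inhibition.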
HT1080 IDH1KD tx – toxicity to HT-1080 IDH1 knockdown cells (counter line). HT-1080 IDH1 knockdown viability, ATP luminescence, 48 h. Potency, µM (titrated, usually from 46.1 µM), without a hit: at the highest dose activity, negative = toxicity, usual class: cytotoxic. 360,000 tested, 2% active;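 note: potency is the fitted concentration of half-maximal effect; 0% = DMSO wells and -100% = cell-free medium wells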
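Cytotoxicity counter-line: IDH1KD HT-1080, 48 h, CellTiter-Glo. Curves classed by r2, magnitude and activity.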
HT1080NT lethal – kills 2HG-producing HT-1080-NT fibrosarcoma cells; Potency, µM (titrated, usually from 46.1 µM), for inactives: top-dose activity, negative = less viability, most hits filed as cytotoxic; 360,000 tested, 1.6% active; HT-1080-NT fibrosarcoma viability, CellTiter-Glo ATP luminescence, 48 h; AID 686970;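 note: NT is the 2HG producing partner of a matched IDH1 knockdown line; potency is the fitted concentration of half-maximal effect; 0% = DMSO-treated cells and -100% = media-only wells without cells; nearly all actives have a fitted effect of over 55% in size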
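Viability by CellTiter-Glo luminescence after 48 h compound exposure at 37C of HT-1080-NT cells (750/well, RPMI, 5% FBS). % activity scaled between DMSO wells and medium-only wells, then curve-fitted and categorized by curve class.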
Starred values were filed as active, the others as inactive; i = inactive; ? = inconclusive; · = no result given. Unless noted, calls come from the whole dose curve; as a rule, active = well fitted curve in the direction sought with a large enough effect; inconclusive = small, poorly fitted or top-dose-only effect, or another doubt; inactive = no such curve, though single readings can be large; an effect the other way counts as inactive or inconclusive. Unless noted, % is set by controls: 0 for no effect and ±100 for the full control effect.

SMILES | KB-V1 MDR tox | KB-3-1 tox | IL-1B inflam inh | HT1080 IDH1KD tx | HT1080NT lethal
CNc1nc(N)c([N+](=O)[O-])c(NCc2ccccc2)n1 | i | i | 19 | -19% | -2%
N#C/C(=N\Nc1cccc(Cl)c1)C(=O)c1ccccc1 | ? | 16µM* | 20 | 23µM* | ?
O=c1c2ccccc2nc(/C=C/c2ccccc2)n1CCCO | ? | i | -17 | -3% | -10%
COC(=O)[C@]1(C)N[C@H](CN(C)C(=O)c2ccccc2)[C@@H]2C(=O)N(C)C(=O)[C@@H]21 | ? | i | 48 | 10% | 17%
Cc1ccc(Cl)cc1NC(=O)c1ccc2nc(CCc3ccccc3)oc2c1 | i | i | · | · | ·
Sc1oc(-c2ccccc2)cc1C=Nc1ccccc1 | i | i | 0 | 11µM* | 7.9µM*
COc1cc(C#Cc2c(-c3cncn3C)n(C)c3ccc(-c4ccc(OC)nc4)cc23)cc(OC)c1 | ? | ? | -11 | -7% | -22%
CCCCN(C)C(=O)c1sc(=O)n(Cc2c(C)cccc2C)c1C | ? | ? | -18 | 15% | 5%
CC(=O)Nc1ccc(Oc2cncc(Cl)c2)nc1 | i | i | -26 | 7% | 1%
S=C(NCCc1ccccc1)NC1CC2CCC(C1)N2Cc1ccccc1 (stereo not drawn) | i | i | -60* | -8% | -15%
NS(=O)(=O)c1cccc(NC(=O)CSc2nc3nc(-c4cccs4)cc(C(F)(F)F)c3c(=O)[nH]2)c1 | i | i | -9 | -18% | -22%
Cc1ccc(C2=NS(=O)(=O)N(C)C(C(=O)Nc3ccc(F)cc3F)=C2)cc1 | i | i | -7 | 4% | -2%
COc1ccc(/C=N/Nc2nccnc2Cl)c(OC)c1 | i | i | -14 | -10% | -14%
COc1ccc(C=O)c2[nH]c3c(Cl)ncnc3c12 | i | i | ? | -2% | -1%
Cc1ccc(S(=O)(=O)N/N=C\c2ccc(Cl)c([N+](=O)[O-])c2)cc1 | i | i | -13 | ? | -12%
O=C(Nc1ccccc1Cl)c1cc(C2CCCCN2C(=O)c2cccs2)on1 (stereo not drawn) | i | i | 22 | -27% | -1%
O=C(CN1CCCCC1)N/N=C/c1ccc(Cl)cc1Cl | i | i | 0 | -12% | 3%
Cc1ccc(N(C(=O)c2sc(C)nc2C)C(C(=O)NCc2ccco2)c2ccccc2)cc1 (stereo not drawn) | i | i | -54* | 0% | 0%
CCCC(=O)Nc1cc(C)c2c(=O)oc3ccccc3c2n1 | 18µM* | i | -8 | 9% | 20%
COc1ccc(-c2nc3ccc(C)cn3c2Cc2ccsc2)cc1OC | 23µM* | i | -17 | ? | ?
CN(C)c1ccc(C(CNC(=O)c2c(F)cccc2Cl)N2CCOCC2)cc1 (stereo not drawn) | i | i | · | · | ·
CN(CC(=O)NCCc1ccc(F)cc1)Cc1ccc(Br)cc1 | ? | i | -59* | -11% | -15%
O=C(Nc1nc2ccccc2s1)C1c2ccccc2Oc2ccccc21 | 18µM* | i | -5 | -28% | -24%
COc1cccc(/C=N/NC(=O)CSCC(=O)Nc2ccccc2)c1O | i | ? | 152 | 2µM* | 4µM*
Cn1nnc2c(NCc3ccco3)ncnc21 | i | i | · | · | ·
SMILES | KB-V1 MDR tox | KB-3-1 tox | IL-1B inflam inh | HT1080 IDH1KD tx | HT1080NT lethal
O=C(OCc1cn([C@@H]2C[C@H](c3ccccc3)N(C(=O)C3CCCCC3)C[C@H]2O)nn1)c1ccccc1 | i | i | -1 | 17% | -3%
COc1ccc(-c2cc(C(F)F)n3ncc(C(=O)N4CCc5ccccc54)c3n2)cc1 | ? | i | 46 | 2.9µM* | 3.3µM*
COc1ccc(CCN(C)CC(O)COC(c2ccc(F)cc2)c2ccc(F)cc2)cc1OC (stereo not drawn) | ? | ? | -92* | ? | 23µM*
COc1ccc(NC(=S)N2CCCN(Cc3cccc(Cl)c3)C2)cc1 | i | i | -64* | -14% | -12%
C=CCc1cccc(/C=N/NC(=O)CNc2cccc3ccccc23)c1O | i | ? | 28 | ? | ?
O=C(CSC1=NCCS1)N1N=C(c2cccs2)CC1c1ccc(F)cc1 (stereo not drawn) | ? | i | -66* | 0% | 1%
CC1=NNC(=O)/C1=C\c1cn(-c2ccccc2)nc1-c1ccccc1 | ? | ? | -104* | 13µM* | 16µM*
O=C(COCc1cc(-c2ccc3c(c2)OCO3)on1)Nc1cccnc1 | ? | i | -4 | 5.8µM* | 6.5µM*
O=C(CCl)N1c2ccccc2SCC1c1ccccc1 (stereo not drawn) | i | ? | -105* | 5.8µM* | 4.6µM*
c1ccc(Oc2nc(-c3ccccn3)nc3ccccc23)cc1 | i | ? | ? | ? | -8%
O=c1c2ccccc2nc(/C=C/c2ccc3c(c2)OCO3)n1CCCO | i | ? | -56* | 6.5µM* | ?
COc1ccc(/C=C/C(=O)c2ccc(O)cc2)cc1CN1CCOCC1 | ? | 16µM* | -133* | ? | -36%
CCOC(=O)C1CCN(c2ncnc3c2nnn3C)CC1 | i | i | · | · | ·
CN(C1CCCCC1)S(=O)(=O)c1ccc(C(=O)N2CCN(c3nc4ccccc4s3)CC2)cc1 | 2.6µM* | i | 12 | 9% | 0%
COC(=O)c1ccc2nc(-c3ccc(OC)c(OC)c3)c(Cc3ccsc3)n2c1 | i | i | -2 | -7% | 13%
Cc1c(O)ccc2c(CC(=O)N[C@@H](Cc3ccccc3)C(=O)O)cc(=O)oc12 | i | i | -7 | -11% | 4%
COc1cccc(CN(C)C(=O)C(CCSC)NS(=O)(=O)c2ccc3c(c2)OCCO3)c1OC (stereo not drawn) | 15µM* | i | -1 | -16% | ?
COc1ccc(S(=O)(=O)N2CCN(c3nn(C)c(=O)n(C)c3=O)CC2)cc1 | ? | i | 15 | 0% | 3%
Cc1ccc(N2NC(=O)/C(=C\c3cc4c(cc3[N+](=O)[O-])OCO4)C2=O)cc1C | i | ? | -105* | -1% | -14%
